Data from PubChem BioAssay (NCATS).
Inconclusive results are not listed. A call without a number means that no potency is given here. Active and inactive are the calls of the source. Calls follow the shape of the dose curve; as a rule, active = well fitted cell-killing curve with a large enough effect; inconclusive = small, poorly fitted or top-dose-only effect, or effect the other way; inactive = no such curve, though single readings can be large or run the other way.

Assay: Viability qHTS for spleen associated tyrosine kinase inhibitor (SYKi) naive MV4-11 cells (AID 1963823); also: nearly all actives have a fitted effect of over 40% in size
Settings: MV4-11 AML viability, CellTiter-Glo luminescence, 72 h; series mostly up to 45 µM
How it was run: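 SYK inhibitor-naive MV4-11 cells, 500 per well, exposed to compounds for 72 hr at 37 C, 5% CO2. Viability read as CellTiter-Glo luminescence after 10 min at room temperature.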
Potency is read from the fitted curve at half-maximal effect.

Row | Compound | Potency
1 | C=C1CC[C@@H]2[C@](C)(CO)[C@H](O)CC[C@@]2(C)[C@@H]1C/C=C1/C(=O)OC[C@H]1O | 2.63 µM (active)
2 | CCCCCOC(=O)Nc1nc(=O)n(C2O[C@H](C)[C@@H](O)[C@H]2O)cc1F (some centres not stated) | inactive
3 | CCc1c(-c2ccccc2)c(-c2ccccc2)nn1-c1ccccc1-c1cccc(OCC(=O)O)c1 | inactive
4 | O=C(N[C@H]1CCN(C(=O)c2cc(C(F)(F)F)cc(C(F)(F)F)c2)[C@H](Cc2ccc(Cl)cc2)C1)c1ccnc2ccccc12 | 8.93 µM (active)
5 | CC(=O)/C=C/[C@H]1[C@](C)(O)[C@@H](O)[C@H](OC(C)=O)C2C(C)(C)CCC[C@@]21C (some centres not stated) | inactive
6 | Cc1nnc(-c2ccc(-c3ccc(C(=O)Nc4ccc(O)c(N5CCN(C)CC5)c4)cc3)c(C)c2)o1 | inactive
7 | CN(CCOc1ccc(C[C@H](Nc2ccccc2C(=O)c2ccccc2)C(=O)O)cc1)c1ccccn1 | inactive
8 | O=C1NC(=O)C(c2cn(-c3ccccc3)nc2-c2ccc(F)cc2)N1 (configuration not stated) | inactive
9 | C=C1CC[C@H]2[C@@](C)(CCC(O)[C@@]2(C)CO)[C@@H]1CCC1=CCOC1=O (some centres not stated) | inactive
10 | COc1ccccc1NC(=O)OCC1CCN(C(=O)OC(C)(C)C)CC1 | inactive
11 | COC(=O)[C@H](OC(C)=O)[C@H]1C(C)(C)C(=O)[C@H]2CC3=C4CC(=O)O[C@@H](c5ccoc5)[C@]4(C)CCC3[C@@]1(C)C2=O (some centres not stated) | inactive
12 | COc1cc(-c2cccc(O)c2)cc2c1OCO2 | inactive
13 | C=C1C(=O)O[C@@H]2C3C(=C(C)[C@@H](O)[C@@H](OC(=O)/C(=C/C)COC(C)=O)[C@@H]12)C(=O)[C@H]1O[C@@]31C (some centres not stated) | 2.82 µM (active)
14 | COc1ccc(CCN(C)CCCC(C#N)(c2cc(OC)c(OC)c(OC)c2)C(C)C)cc1OC (configuration not stated) | 23.7 µM (active)
15 | C[C@@H]1C[C@H]2OC(=O)[C@@]3(C)CCC[C@](C)(C23)[C@@]1(O)CCC1=CC(=O)OC1O (some centres not stated) | inactive
16 | Cc1nc(CN(C)c2ncnc3ccc(-c4ccc5c(c4)OCO5)cc23)cs1 | 3.26 µM (active)
17 | Cc1nc2ccccc2c(-c2ccc3c4c(ccnc24)CCO3)c1[C@H](OC(C)(C)C)C(=O)O | inactive
